Test results taken from PubChem BioAssay AID1159580 (chemical genetic matrix, 2015).
“And” between values parts separate entries of the source, which are not always exact repeats. Equal entries are not always repeated. In all, about 5,500 compounds went through this assay and about 2,000 (36%) were called active. About 18% were inconclusive and are not listed. Rule as the data show it: active = normalized growth mostly below about 0.91 (no sharp cut-off); inconclusive = no clear call, values can overlap the other calls; inactive = mostly above about 0.92. This is one part of the list.

Assay: chemical genetic growth profiling, strain panel (AID 1159580);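 also: tested at 20 µM; growth read once vehicle control cultures reached saturation at 30 °C; 1 = growth at the plate median or of vehicle wells; lower values mean less growth of the strain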
Conditions: S. cerevisiae deletion strains, growth OD

Measured: normalized growth

COC(=O)C[C@H]1C2(C)CC34OC5(C)O[C@@]6([C@H](OC)C(OC(=O)C(C)C)[C@]7(C)C(/C(=C(/OC)C(C)C)C(=O)O[C@H]7c7ccoc7)[C@@]6(O5)[C@H](OC)[C@@]3(OC)C2OC(C)=O)[C@]14C (stereo partly specified)
inactive: locus YAL013W, strain DEP1, hits give low values 1.02 | locus YAL021C, strain ccr4, hits give low values 1 | locus YAL026C, strain drs2, hits give low values 0.994 | locus YAL030W, strain snc1, hits give low values 0.984 | locus YBL061C, strain skt5, hits give low values 0.962 | locus YBR009C, strain hhf1, hits give low values 0.965 | locus YBR021W, strain FUR4, hits give low values 1.02 | locus YBR023C, strain chs3, hits give low values 0.994 | locus YBR171W, strain sec66, hits give low values 0.989 | locus YBR229C, strain ROT2, hits give low values 1.01 | locus YBR231C, strain swc5, hits give low values 0.979 | locus YBR279W, strain paf1, hits give low values 0.985 | locus YCL011C, strain gbp2, hits give low values 0.975 | locus YCL016C, strain dcc1, hits give low values 0.976 | locus YCL029C, strain bik1, hits give low values 1.03 | locus YCL069W, strain vba3, hits give low values 0.983 | locus YCR088W, strain abp1, hits give low values 0.989 | locus YDL005C, strain med2, hits give low values 0.972 | locus YDL035C, strain GPR1, hits give low values 1.03 | locus YDL040C, strain nat1, hits give low values 0.984 | locus YDL074C, strain BRE1, hits give low values 1.04 | locus YDL101C, strain DUN1, hits give low values 1.02 | locus YDL134C, strain PPH21, hits give low values 1.01 | locus YDL185W, strain tfp1, hits give low values 1.02 | locus YDL192W, strain arf1, hits give low values 1.03 | locus YDR001C, strain nth1, hits give low values 0.974 | locus YDR069C, strain doa4, hits give low values 0.96 | locus YDR101C, strain arx1, hits give low values 1.02 | locus YDR137W, strain rgp1, hits give low values 0.95 | locus YDR159W, strain sac3, hits give low values 1 | locus YDR162C, strain NBP2, hits give low values 1.02 | locus YDR195W, strain ref2 0.986 | locus YDR297W, strain sur2, hits give low values 0.967 | locus YDR318W, strain mcm21, hits give low values 1.03 | locus YDR334W, strain swr1, hits give low values 0.965 | locus YDR335W, strain msn5, hits give low values 0.97 | locus YDR388W, hits give low values 1.02 | locus YDR392W, strain spt3, hits give low values 0.992 | locus YDR502C, strain sam2, hits give low values 1 | locus YEL003W, strain gim4, hits give low values 0.976 | locus YEL037C, strain rad23, hits give low values 0.99 | locus YEL061C, strain CIN8 (second series), hits give low values 0.978 | locus YER015W, strain faa2, hits give low values 0.978 | locus YER016W, strain bim1, hits give low values 0.98 | locus YER110C, hits give low values 1.02 | locus YER111C, strain swi4, hits give low values 0.969 | locus YER155C, strain BEM2 (second series), hits give low values 0.967 | locus YER155C, strain BEM2, hits give low values 1 | locus YER167W, strain BCK2, hits give low values 1.02 | locus YFR010W, strain ubp6, hits give low values 0.992 | locus YGL078C, strain dbp3, hits give low values 0.994 | locus YGL086W, strain mad1, hits give low values 1.01 | locus YGL167C, strain pmr1, hits give low values 0.992 | locus YGL173C, strain kem1, hits give low values 0.985 | locus YGL227W, strain vid30, hits give low values 0.979 | locus YGL240W, strain doc1, hits give low values 0.965 | locus YGL248W, strain PDE1, hits give low values 1.01 | locus YGL253W, strain hxk2, hits give low values 0.983 | locus YGR135W, strain pre9, hits give low values 1.02 | locus YGR229C, strain SMI1, hits give low values 0.998 | locus YGR252W, strain gcn5, hits give low values 0.994 | locus YHR013C, strain ard1, hits give low values 0.943 | locus YHR027C, strain rpn1, hits give low values 0.994 | locus YHR030C, strain SLT2, hits give low values 0.969 | locus YHR079C, strain IRE1 (second series), hits give low values 1 | locus YHR079C, strain IRE1, hits give low values 1 | locus YHR094C, strain hxt1, hits give low values 1.01 | locus YHR129C, strain ARP1, hits give low values 1.02 | locus YHR142W, strain chs7, hits give low values 0.97 | locus YHR200W, strain rpn10, hits give low values 1.02 | locus YIL066C, strain RNR3, hits give low values 1.04 | locus YIL073C, strain SPO22, hits give low values 1.02 | locus YIL125W, strain kgd1, hits give low values 1.01 | locus YIR030C, strain dcg1, hits give low values 1.02 | locus YJL092W, strain hpr5, hits give low values 0.973 | locus YJL095W, strain BCK1 (second series), hits give low values 0.995 | locus YJL095W, strain BCK1, hits give low values 0.995 and 0.969 | locus YJL115W, strain asf1, hits give low values 0.967 | locus YJL129C, strain trk1, hits give low values 0.944 | locus YJL134W, strain LCB3, hits give low values 1.01 | locus YJL154C, strain vps35, hits give low values 0.981 | locus YJL164C, strain tpk1, hits give low values 1.01 | locus YJL166W, strain qcr8, hits give low values 0.99 | locus YJL168C, strain set2, hits give low values 1.01 | locus YJL187C, strain SWE1 (second series), hits give low values 1.01 | locus YJR043C, strain POL32, hits give low values 1.03 | locus YJR066W, strain TOR1, hits give low values 0.884 | locus YKL009W, strain mrt4, hits give low values 0.959 | locus YKL068W, hits give low values 0.998 | locus YKL085W, strain MDH1 (second series), hits give low values 1.01 | locus YKL085W, strain MDH1, hits give low values 1.01 | locus YKL160W, strain elf1, hits give low values 0.987 | locus YKR001C, strain vps1, hits give low values 0.992 | locus YKR026C, strain gcn3, hits give low values 0.983 | locus YKR091W, strain srl3, hits give low values 0.984 | locus YLL001W, strain dnm1, hits give low values 0.973 | locus YLL026W, hits give low values 0.978 | locus YLL041C, strain sdh2, hits give low values 0.987 | locus YLR027C, strain aat2, hits give low values 0.974 | locus YLR039C, strain RIC1, hits give low values 0.908 | locus YLR058C, strain SHM2, hits give low values 1.01 | locus YLR102C, strain apc9, hits give low values 1 | locus YLR113W, strain HOG1, hits give low values 1.01 | locus YLR221C, strain rsa3, hits give low values 0.976 | locus YLR258W, strain gsy2, hits give low values 0.996 | locus YLR262C, strain YPT6 (second series), hits give low values 0.997 | locus YLR262C, strain YPT6, hits give low values 0.754 | locus YLR268W, strain sec22, hits give low values 1.03 | locus YLR320W, strain mms22, hits give low values 0.988 | locus YLR342W, strain FKS1 (second series), hits give low values 0.987 | locus YLR342W, strain FKS1, hits give low values 0.982 | locus YLR357W, strain rsc2, hits give low values 1.01 | locus YLR370C, strain arc18, hits give low values 0.971 | locus YLR371W, strain rom2, hits give low values 1.04 | locus YLR384C, strain iki3, hits give low values 0.984 | locus YLR418C, strain cdc73, hits give low values 1.04 | locus YML016C, strain PPZ1, hits give low values 1.01 | locus YML032C, strain rad52, hits give low values 1 | locus YML120C, strain ndi1, hits give low values 0.982 | locus YML124C, strain tub3, hits give low values 1.01 | locus YMR058W, strain fet3, hits give low values 0.97 | locus YMR078C, strain ctf18, hits give low values 1.01 | locus YMR125W, strain sto1, hits give low values 0.986 | locus YMR129W, hits give low values 0.986 | locus YMR205C, strain PFK2, hits give low values 1 | locus YMR223W, strain ubp8, hits give low values 1.01 | locus YMR231W, strain pep5, hits give low values 0.975 | locus YMR307W, strain GAS1, hits give low values 1.23 | locus YNL067W, strain RPL9B, hits give low values 1.01 | locus YNL071W, strain lat1, hits give low values 0.989 | locus YNL153C, strain GIM3, hits give low values 1.03 | locus YNL183C, strain NPR1, hits give low values 0.935 | locus YNL209W, strain ssb2, hits give low values 0.985 | locus YNL233W, strain BNI4, hits give low values 1.04 | locus YNL248C, strain rpa49, hits give low values 0.977 | locus YNL250W, strain rad50, hits give low values 1.04 | locus YNL271C, strain bni1, hits give low values 1.02 | locus YNL298W, strain CLA4, hits give low values 1 | locus YNL307C, strain MCK1, hits give low values 1.02 | locus YNL322C, strain KRE1 (second series), hits give low values 0.972 | locus YNL322C, strain KRE1, hits give low values 1.01 | locus YNR049C, strain mso1, hits give low values 0.96 | locus YNR052C, strain pop2, hits give low values 1.03 | locus YOL006C, strain TOP1, hits give low values 1.06 | locus YOL012C, strain htz1 0.933 | locus YOL147C, strain pex11, hits give low values 1.02 | locus YOR001W, strain rrp6, hits give low values 0.967 | locus YOR061W, strain CKA2, hits give low values 1.04 | locus YOR069W, strain VPS5, hits give low values 1.01 | locus YOR070C, strain gyp1, hits give low values 1.01 | locus YOR080W, strain dia2, hits give low values 0.964 | locus YOR083W, strain WHI5, hits give low values 0.993 | locus YOR106W, strain vam3, hits give low values 0.953 | locus YOR136W, strain idh2, hits give low values 1 | locus YOR144C, strain elg1, hits give low values 1.01 | locus YOR184W, strain ser1, hits give low values 1.04 | locus YOR231W, strain MKK1, hits give low values 0.955 | locus YOR265W, strain rbl2, hits give low values 0.994 | locus YOR270C, strain vph1, hits give low values 0.866 | locus YOR290C, strain snf2, hits give low values 0.962 | locus YOR316C, strain cot1, hits give low values 1 | locus YPL051W, strain arl3, hits give low values 1 | locus YPL078C, strain atp4, hits give low values 0.964 | locus YPL106C, strain sse1, hits give low values 1.02 | locus YPL240C, strain hsp82, hits give low values 0.988 | locus YPL256C, strain CLN2, hits give low values 0.966 | locus YPR119W, strain clb2, hits give low values 1 | locus YPR141C, strain kar3, hits give low values 1.02 | locus YPR163C, strain tif3, hits give low values 1.02 | locus YPR167C, strain met16, hits give low values 1.01 | strain wtn01, hits give low values 0.995
